Bioassay records as filed in PubChem BioAssay.
The list is not random: actives were taken first. Their share in the collection is about 19%.
HT1080-NT tox: kills 2HG-producing HT-1080-NT fibrosarcoma cells; HT-1080-NT fibrosarcoma viability, CellTiter-Glo ATP luminescence, 48 h; Potency, µM (doses to about 46.1 µM), inactives show at the highest dose activity, negative = less viability, hits mostly cytotoxic; hit rate 1.6% among 360,000;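 further: NT is the 2HG producing partner of a matched IDH1 knockdown line; 0% = DMSO-treated cells and -100% = media-only wells without cells; nearly all actives have a fitted effect of over 55% in size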
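Fibrosarcoma NT cells, 750 per well in 5% FBS RPMI, were exposed to compound for 48 hours. Viability: CellTiter-Glo luminescence.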
KB-V1 MDR tox: KB-V1 MDR subline cytotoxicity; KB-V1 MDR cells viability, CellTiter-Glo, 72 h; Potency, µM (series often up to 46.1 µM), actives largely listed as cytotoxic; hit rate 3.4% among 400,000; further: nearly all actives have a fitted effect of over 60% in size
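KB-V1 MDR subline cells in DMEM (phenol-red free, 10% FBS) exposed to compounds in qHTS concentration series for 72 h at 37 degrees C. Viability read by CellTiter-Glo luminescence; concentration-effect curves fitted after normalization and correction.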
DT40 TDP1 no CPT: qHTS for Inhibitors of human tyrosyl-DNA phosphodiesterase 1 (TDP1): qHTS in cells in absence of CPT. DT40 Tdp1-/- hTDP1 cells, no CPT, ATP luminescence, 48 h. Potency, µM (series often up to 46.2 µM), inactives show at the top dose activity change, negative = growth inhibition, most hits filed as inhibitors. hit rate 15% among 420,000. AID 686978, 2013; further: nearly all actives have a fitted effect of over 55% in size
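Seeded 400 DT40-hTDP1 cells/well (vehicle DMSO, no 20 nM CPT); pinned compounds; ≥48 hr at 37 °C; CellTiter-Glo luminescence as viability measure.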
KB-3-1 tox: kills parental KB-3-1 adenocarcinoma cells. KB-3-1 viability, CellTiter-Glo ATP luminescence, 72 h. AID 1347075. Potency, µM (highest dose often 46.1 µM), most hits filed as cytotoxic. hit rate 1.4% among 400,000; further: nearly all actives have a fitted effect of over 60% in size
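Parental KB-3-1 adenocarcinoma cells in phenol-red-free DMEM with 10% FBS were pin-treated with compounds at several concentrations, incubated 72 h at 37 °C, and viability read by CellTiter-Glo luminescence; concentration-effect curves were fitted after normalization.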
HT1080 IDH1KD tx: kills HT-1080 cells with IDH1 knockdown | HT-1080 IDH1 knockdown viability, ATP luminescence, 48 h | Potency, µM (highest dose often 46.1 µM), for inactives: top-dose activity, negative = toxicity, usual class: cytotoxic | hit rate 2% among 360,000;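 further: 0% = DMSO wells and -100% = cell-free medium wells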
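HT-1080-IDH1KD cells (IDH1 knocked down), 750/well in RPMI with 5% FBS, treated with compound 48 h at 37 degrees C. Viability by CellTiter-Glo luminescence, normalised to DMSO and no-cell wells; concentration-response curves classed.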
TDP1 cell CPT: DT40-hTDP1 cell growth loss with CPT | chicken DT40 Tdp1-/-;hTDP1 cells + 20 nM CPT, ATP luminescence, 48 h | Potency, µM (doses to about 46.2 µM), for the others: at the top dose activity change, negative = growth inhibition, most hits filed as inhibitors | hit rate 12% among 420,000; further: nearly all actives have a fitted effect of over 55% in size
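Chicken DT40 Tdp1-/- cells stably complemented with human TDP1 were seeded at 400 cells/well in medium containing 20 nM camptothecin, exposed to pin-transferred compounds, and grown at 37 °C for at least 48 hr. Viability was read as ATP luminescence.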
Numbers without * were called inactive; i = inactive; ? = inconclusive; . = not tested or not shown; ! = not active in a repeat; [ ] = another dose, or the depositor's remark. The call rests on the fitted dose curve; in most records, active means well fitted curve in the direction sought with a large enough effect; inconclusive means small, poorly fitted or top-dose-only effect, or another doubt; inactive means no such curve, though single readings can be large; an effect the other way counts as inactive or inconclusive. Unless noted, on the % scale 0 is the no-effect control and ±100 the full control effect; potency means the concentration at half of the fitted maximal effect.

SMILES	HT1080-NT tox	KB-V1 MDR tox	DT40 TDP1 no CPT	KB-3-1 tox	HT1080 IDH1KD tx	TDP1 cell CPT
CC(=O)Nc1ccc(NC(=O)CCCCCN2C(=O)c3ccccc3C2=O)cc1	1%	i	-5%	i	4%	3%
Cc1cccc(C)c1OCC(O)CNC(C)c1ccccc1 (configuration not stated)	?	i	5.2µM*	i	?	3.7µM*
COc1ccc(/C=N\NC(=O)c2ccccc2OC)cc1COc1ccccc1C	-8%	i	?	i	-1%	16µM*
Cn1c(CC2C(=O)Nc3ccc(Br)cc32)nc2ccccc2c1=O (configuration not stated)	?	10µM*	?	?	-27%	?
COC(=O)c1nc(-c2ccc(C)cc2)[nH]c1C(C)(C)C	-4%	i	-26%	i	-2%	-20%
O=C(CN1CCCc2ccccc21)N/N=C/c1ccccc1O	-21%	13µM*	4.1µM*	?	?	-99%
COc1ccc(CC(=O)NCc2ccccc2F)cc1S(=O)(=O)N1CCOCC1	3%	i	-4%	i	13%	6%
Cc1cc(C)c(S(=O)(=O)N2CCN(c3ccc([N+](=O)[O-])c(-n4nc(C)cc4C)c3)CC2)c(C)c1	10%	i	21µM*	i	-1%	26µM*
COc1ccc([C@H]2C[C@H](n3cc(COC(=O)c4ccccc4)nn3)[C@@H](O)CN2C(=O)c2cccs2)cc1	3%	i	3%	i	4%	6%
NC(=O)c1ccc(-n2nnnc2SCC(=O)Nc2ccccc2-c2ccccc2)cc1	-7%	i	16µM*	i	-1%	?
Clc1cccc(-c2ccc(/C=N/n3cnnc3)o2)c1	-1%	?	-2%	i	17%[9.24 µM]	3%
CCOc1ccc(C(=O)Nc2cc3c(cc2N2CCCC2)n(CC)c(=O)n3CC)cc1OCC	-18%	i	?	i	-21%	?
COc1ccc(CCNC(=O)c2ccc(=O)[nH]c2)cc1OC	5%	i	2%	i	14%	7%
COc1ccc(C)c2sc(N(CCN(C)C)C(=O)c3ccc(S(=O)(=O)N(C)c4ccccc4)cc3)nc12	0%	i	?	i	8%	-19%
COc1ccc(C)cc1NC(=O)c1ccc(S(=O)(=O)N2CCOCC2)cc1	-6%	16µM*	-2%	i	-1%	-5%
CN(C)c1ccc(NC(=O)CSc2nc(C3CC3)nc3ccccc23)cc1	-5%	?	18µM*	?	0%	?
CCCCNc1c(-c2ccc(OC)c(Sc3ccc(OC)cc3)c2)nc2cnccn12	29µM*	?	23µM*	?	?	?
COc1ncccc1C(=O)NC1CCCc2c1cnn2-c1ccc(C)c(C)c1 (configuration not stated)	-3%	i	16µM*	i	0%	16µM*
Cc1nc2ccccc2c2oc(C(=O)Nc3ccc(C(C)C)cc3)cc12	?	i	21µM*	?	?	?
CC(C)NC(=O)N(C)C[C@H]1OCCCC[C@H](C)Oc2ccc(NS(=O)(=O)c3ccccc3)cc2C(=O)N([C@H](C)CO)C[C@H]1C	13%	i	4%	i	1%	-1%
CC(C)(C)C(=O)Nc1ccc(N2CCN(c3ccc(C(F)(F)F)cn3)CC2)nc1	-21%	i	1.5µM*	i	-5%	?
CCN1C(=O)[C@@H]2[C@@H](c3ccc(-c4ccc(F)cc4)c(OC)c3)N3CCCC[C@@]3(C(=O)OC)[C@@H]2C1=O	0%	i	16µM*	i	19%	16µM*
COc1cccc(-n2c(SCc3ccccc3C)nc3c([nH]c4ccccc43)c2=O)c1	.	23µM*	?	i	.	?
CCCCc1nn2c(=O)cc(COC(=O)CNC(=O)COc3ccc(C)cc3)nc2s1	.	?	7%	i	.	3%
O=C(CN1CCN(c2ccccc2)CC1)N1CCN(c2ccccc2)CC1	-2%	21µM*	?	i	1%	?
SMILES	HT1080-NT tox	KB-V1 MDR tox	DT40 TDP1 no CPT	KB-3-1 tox	HT1080 IDH1KD tx	TDP1 cell CPT
CCCCNC(=O)C(NC(=O)c1ccc(C(F)(F)F)cc1)C(=O)c1ccccc1 (configuration not stated)	18%	?	4%	i	17%	-16%
COc1ccc(OC)c(/C=C/c2cc3ccccc3c[n+]2C)c1	.	i	2µM*	?	.	2.8µM*
Cc1ccc2c(c1)c1c(c(=O)n(-c3cccc(Cl)c3)c(=O)n1C)n2C	.	i	-27%	i	.	?
CCCCNC(=O)c1cc(-c2ccc(F)cc2)on1	?	16µM*	?	18µM*	?	13µM*
CCOc1nc(-c2ccccc2)c2cc(Br)ccc2n1	1%	i	?	i	3%	?
Cc1ccc(C23CC4CC(CC(C(=O)OCC(=O)NC5CCS(=O)(=O)C5)(C4)C2)C3)cc1 (configuration not stated)	16%	i	-20%	i	20%	-16%
Cc1oc(-c2cccc(Cl)c2)nc1CN1CCC(C(=O)NCc2ccco2)CC1	-21%	i	?	?	-11%	-27%
COC(=O)c1cc(N=Nc2sc(N)nc2C)cc(C(=O)OC)c1	-21%	?	13µM*	?	?	?
N#Cc1ccccc1COC(=O)c1cccc(S(=O)(=O)N2CCCC2)c1	-2%	i	8%	i	-7%	12%
CCc1c(C)sc(NC(=O)c2ccoc2C)c1C(N)=O	3%	?	?	i	-10%	?
CCCCCCSc1cccc(-c2nc3ccc(C)cn3c2NCc2ccccc2)c1	?	i	21µM*	i	-3%	23µM*
CCC(=O)N1CCc2cc(Br)cc(S(=O)(=O)N3CCCC(C(=O)Nc4ccc(C(C)C)cc4)C3)c21 (configuration not stated)	.	i	?	i	.	-26%
CCCCOc1cc(C(=O)NCCN(CC)CC)c2ccccc2n1	?	?	7.3µM*	i	?	21µM*!
Cc1nn(Cc2ccc([N+](=O)[O-])cc2)c(=O)n1-c1c(F)cccc1F	-1%	i	-21%	i	-2%	-12%
CCOC(=O)N1CCN(C(=O)CSCC(=O)Nc2nc(-c3ccc4c(c3)OCO4)cs2)CC1	-14%	?	21µM*	i	-13%	21µM*
